Experiment [1] in a line: Tanguay_ZF_120hpf_PE_legacy: (Legacy) Oregon State University Tanguay Lab 120 Hour Post-fertilization zebrafish Assay for Pericardial Edema (AID 2283640). An outline of the steps:
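Static waterborne exposure, 5D wild-type embryos, 28C, to 120 hpf; final DMSO 0.64% (vol/vol). Binary PE call at 120 hpf by brightfield; fitted upward vs DMSO baseline. 5uM trimethyltin chloride as positive control.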

Experiment [2] can be described thus: Tanguay_ZF_120hpf_SOMI_legacy: (Legacy) Oregon State University Tanguay Lab 120 Hour Post-fertilization zebrafish Assay for Somite Malformation (AID 2283647). In short, it runs like this: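 Binary brightfield scoring of somite defects at 120 hpf in 5D wild-type larvae; one dechorionated embryo per well, static exposure from 6 hpf, 28C, sealed and dark. Final DMSO 0.64%; trimethyltin chloride 5uM positive control.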

The nature of experiment [3]: Tanguay_ZF_120hpf_PFIN_legacy: (Legacy) Oregon State University Tanguay Lab 120 Hour Post-fertilization zebrafish Assay for Pectoral Fin Malformation (AID 2283648).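 Further: each larva judged yes or no for fin defect by brightfield with dead larvae skipped.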 An outline of the steps: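 Dechorionated Tropical 5D wild-type zebrafish embryos, one per well, statically exposed from 6 to 120 hpf at 28C with 0.64% DMSO final. Pectoral fin malformation scored present/absent by brightfield at 120 hpf; not scored in dead embryos.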

A short description of experiment [4]: Tanguay_ZF_120hpf_CFIN_legacy: (Legacy) Oregon State University Tanguay Lab 120 Hour Post-fertilization zebrafish Assay for Caudal Fin Malformation (AID 2283649). An outline of the steps:
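Dechorionated 5D wild-type zebrafish, static exposure 6–120 hpf, 28C, sealed and dark, 0.64% v/v DMSO final. Binary fin-malformation call at 120 hpf, brightfield; gain of signal vs DMSO baseline.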

A short description of experiment [5]: Tanguay_ZF_120hpf_PIG_legacy: (Legacy) Oregon State University Tanguay Lab 120 Hour Post-fertilization zebrafish Assay for Pigmentation Malformation (AID 2283650). An outline of the steps: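 Dechorionated Tropical 5D wild-type embryos, one per well from 6 hpf, statically exposed at 28C in the dark until 120 hpf, 0.64% DMSO final. Pigmentation scored present/absent by brightfield microscopy; dead embryos not scored; fitted versus DMSO.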

Experiment [6] in a line: Tanguay_ZF_120hpf_CIRC_legacy: (Legacy) Oregon State University Tanguay Lab 120 Hour Post-fertilization zebrafish Assay for Circulatory Malformation (AID 2283651). In short, it runs like this:
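Dechorionated wild-type 5D zebrafish embryos, one per well, statically exposed from 6 to 120 hpf at 28C with 0.64% DMSO; circulatory malformation scored present/absent by brightfield microscopy at 120 hpf, dead embryos excluded.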

A short description of experiment [7]: Tanguay_ZF_120hpf_SWIM_legacy: (Legacy) Oregon State University Tanguay Lab 120 Hour Post-fertilization zebrafish Assay for Swim Bladder Malformation (AID 2283654).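 Further: swim bladder malformation in each larva scored yes or no under brightfield.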 An outline of the steps: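 Dechorionated wild-type Tropical 5D zebrafish embryos, one per well from 6 hpf, were statically exposed at 28C until 120 hpf in 0.64% DMSO. Swim bladder malformation scored as present/absent by brightfield microscopy; not scored in dead larvae.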

A short description of experiment [8]: Tanguay_ZF_120hpf_TRUN_legacy: (Legacy) Oregon State University Tanguay Lab 120 Hour Post-fertilization zebrafish Assay for Truncated Body (AID 2283655). In short, it runs like this:
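Whole-embryo zebrafish screen: dechorionated 5D embryos, static exposure 6–120 hpf, 28C, sealed foil-covered plates, 0.64% DMSO. Binary truncation call; gain of signal versus DMSO baseline.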

Experiment [9] can be described thus: Tanguay_ZF_120hpf_NC_legacy: (Legacy) Oregon State University Tanguay Lab 120 Hour Post-fertilization zebrafish Assay for Notochord and Tail Malformation (AID 2283656). An outline of the steps:
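Dechorionated Tropical 5D wild-type zebrafish embryos, one per well from 6 hpf, statically exposed to 120 hpf at 28C in 0.64% DMSO final. Notochord distortion scored present/absent by brightfield; dead embryos excluded.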

Experiment [10] can be described thus: Tanguay_ZF_120hpf_TR_legacy: (Legacy) Oregon State University Tanguay Lab 120 Hour Post-fertilization zebrafish Assay for Touch Response (AID 2283667). An outline of the steps: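 Tropical 5D wild-type zebrafish embryos statically exposed to 120 hpf at 28°C, sealed and dark-covered, 0.64% DMSO final; touch response scored as present/absent by brightfield microscopy at 120 hpf. Trimethyltin chloride 5 uM positive control; dead embryos not scored.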

Read-out in experiment [11]: solute carrier (SLC22A6), SLC22A6 (gene 9356)
Put plainly: LTEA_HepaRG_SLC22A6: Life Technologies and Expression Analysis (LTEA) Assay for solute carrier (SLC22A6) using HepaRG (AID 2283653; active means hit-call score of the fitted dose curve at least 0.9, where 1 is the maximum; inactive means score below 0.9). The conditions noted are these: mRNA level, 48 h; actives raise or lower the signal. An outline of the steps:
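HepaRG, human liver line; 48 h chemical exposure; 8-pt half-log series from 100 uM in 0.5% DMSO, duplicate wells. Readout: TaqMan qRT-PCR of SLC22A6 mRNA, housekeeping-normalised; bidirectional curve fit vs DMSO baseline.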

Read-out in experiment [12]: solute carrier (SLC10A1), SLC10A1 (gene 6554)
Put plainly: LTEA_HepaRG_SLC10A1: Life Technologies and Expression Analysis (LTEA) Assay for solute carrier (SLC10A1) using HepaRG (AID 2283657; active means hit-call score of the fitted dose curve at least 0.9, where 1 is the maximum; inactive means score below 0.9). As to conditions: mRNA level, 48 h; actives raise or lower the signal. An outline of the steps: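 HepaRG cells (single lot) exposed 48 h in serum-free induction medium, 8-point half-log series from 100 uM top in 0.5% DMSO, duplicate. SLC10A1 mRNA by qRT-PCR normalised to ACTB, GAPDH, POLR2A; bidirectional fit versus DMSO.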

Read-out in experiment [13]: matrix metalloproteinase-1 (MMP1), MMP1 (gene 4312)
Put plainly: LTEA_HepaRG_MMP1: Life Technologies and Expression Analysis (LTEA) Assay for matrix metalloproteinase-1 (MMP1) using HepaRG (AID 2283658; active means hit-call score of the fitted dose curve at least 0.9, where 1 is the maximum; inactive means score below 0.9). The conditions noted are these: mRNA level, 48 h; actives raise or lower the signal. An outline of the steps:
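MMP1 transcript read by TaqMan qRT-PCR (Fluidigm array) after 48 h chemical exposure of HepaRG cells in serum-free induction medium. Eight-point half-log series, top 100 uM, 0.5% DMSO vehicle. Bidirectional curve fit against DMSO baseline.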

Read-out in experiment [14]: Cytochrome P450 (CYP24A1_1), CYP24A1 (gene 1591)
Put plainly: LTEA_HepaRG_CYP24A1_1: Life Technologies and Expression Analysis (LTEA) Assay for Cytochrome P450 (CYP24A1_1) using HepaRG (AID 2283671; active means hit-call score of the fitted dose curve at least 0.9, where 1 is the maximum; inactive means score below 0.9). The conditions noted are these: mRNA level, 48 h; actives raise or lower the signal. An outline of the steps: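 Differentiated human HepaRG cells in serum-free induction medium, exposed 48 h in duplicate to eight half-log concentrations from 100 uM top, 0.5% DMSO. Transcript measured by TaqMan qRT-PCR, normalised to ACTB, GAPDH, POLR2A; bidirectional fitting versus DMSO.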

The nature of experiment [15]: CCTE_Padilla_ZF_144hpf_TERATOSCORE: (Legacy) CCTE's 144 Hour Post-fertilization zebrafish Assay Teratoscore, Padilla Lab (AID 2283679; active means hit-call score of the fitted dose curve at least 0.9, where 1 is the maximum; inactive means score below 0.9). An outline of the steps:
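Larvae scored by eye at 144 hpf for death, hatching and malformations after a day in clean Hanks'. Before that, daily-renewed exposure at 80 uM (0.4% DMSO, 26C) from roughly 6-8 hpf through 5 dpf, 4 embryos per chemical.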

Experiment [16] is described as follows: STM_H9_OrnithineISnorm_perc: Stemina devTOX quickPredict H9 human embryonic stem cell (hESC)-based Assay for Ornithine (ORN) Metabolite Biomarker, Normalized (AID 2283712; active means hit-call score of the fitted dose curve at least 0.9, where 1 is the maximum; inactive means score below 0.9;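 further: ornithine released into spent medium during last day measured by mass spectrometry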). In short, it runs like this:
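Undifferentiated H9 hESCs exposed 72 h with daily media and compound renewal; final 24-h conditioned medium analysed by UPLC-HRMS. Ornithine peak area normalised to spiked C13 standard and to median 0.1% DMSO control; viability by CellTiter-Fluor.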

A short description of experiment [17]: Tanguay_ZF_120hpf_BRAI_legacy: (Legacy) Oregon State University Tanguay Lab 120 Hour Post-fertilization zebrafish Assay for Brain Malformation (AID 2283641). An outline of the steps:
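Read-out: binary brain morphology call at 120 hpf (brightfield), fitted in gain-of-signal direction vs DMSO. Wild-type Tropical 5D embryos, static exposure, 28C, 0.64% DMSO final; 5uM trimethyltin chloride as positive control.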

Read-out in experiment [18]: kallikrein-3 (KLK3), KLK3 (gene 354)
Put plainly: LTEA_HepaRG_KLK3: Life Technologies and Expression Analysis (LTEA) Assay for kallikrein-3 (KLK3) using HepaRG (AID 2283652; active means hit-call score of the fitted dose curve at least 0.9, where 1 is the maximum; inactive means score below 0.9). The conditions noted are these: mRNA level, 48 h; actives raise or lower the signal. In short, it runs like this: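 Differentiated human HepaRG cells in serum-free induction medium exposed 48 h in duplicate, eight-point half-log series from 100 uM in 0.5% DMSO. KLK3 mRNA by qRT-PCR, normalised to ACTB, GAPDH, POLR2A; bidirectional fit versus DMSO.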

Experiment [19] concerns Thyroperoxidase (TPO), gene 54314. Put plainly: CCTE_Simmons_AUR_rTPO: CCTE's Amplex UltraRed Assay for Thyroperoxidase (TPO) Inhibition, Simmons Lab (AID 2283662).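 On AC50: potency for loss of signal meaning inhibition of peroxidase activity.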 An outline of the steps:
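Cell-free peroxidase activity assay using rat thyroid gland microsomes with excess H2O2 (300 uM) and 25 uM Amplex UltraRed. Compounds tested from 5 nM to 87.5 uM; fluorescence measured after 30 min at 37C, analysed relative to DMSO baseline.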

The nature of experiment [20]: CCTE_Simmons_CellTiterGLO_HEK293T: Viability Assessment in CCTE's Assays for Thyroperoxidase (TPO) Inhibition, Simmons Lab (AID 2283665).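 On AC50: cells exposed to compound for 24 h before readout; actives reduce ATP signal below DMSO vehicle meaning cytotoxicity.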 An outline of the steps: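 HEK293T cells in DMEM with 1% FBS, dosed 24 h at 37C with 8 concentrations, 5 nM–87.5 uM final, 0.5% DMSO. ATP measured by CellTiter Glo luminescence; loss of signal vs DMSO, three biological replicates.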
On the technique in general: ATP-based viability assays read luminescence as a measure of living cells.

Records with an inconclusive call do not appear. The source made the active and inactive calls. How the source made its calls, unless noted: active means hit-call score of the fitted dose curve at least 0.9, where 1 is the maximum; inconclusive means response in the unintended direction; inactive means score below 0.9.

Regarding `CCCCCCCC(=O)OC`, the outcome in [1], in experiment [2], in experiment [3], in experiment [4], in [5] and in experiment [6] was inactive. The result in experiment [7], in [8], in [9] and in [10] was inactive.

Consider `CCCCCCCCCC[N+](C)(C)[O-]`, for which the call in [1], in experiment [2], in experiment [3], in [4], in [5] and in experiment [6] was inactive. The compound was classed as inactive in experiment [11], in [7], in experiment [8], in experiment [9], in experiment [12] and in experiment [13]. The call in experiment [10], in [14], in experiment [15] and in experiment [16] was inactive.

With `O=C(O)c1[nH]n(-c2ccc(S(=O)(=O)O)cc2)c(=O)c1N=Nc1ccc(S(=O)(=O)O)cc1`, the compound was classed as inactive in experiment [1], in experiment [2], in [3], in experiment [4], in experiment [5] and in experiment [6]. Besides, the result in experiment [7], in experiment [8], in experiment [9] and in experiment [10] was inactive.

In the case of `CCCCC(CC)CO` (stereo unspecified), the result in experiment [1], in experiment [17], in [3], in experiment [4], in experiment [6] and in experiment [18] was inactive. Further, the compound was called inactive in experiment [11], in experiment [7], in [8], in experiment [12], in [13] and in experiment [10]. In addition, in experiment [14], the call was inactive.

On to `NC=O`, for which the compound was classed as inactive in [1], in [2], in experiment [3], in experiment [4], in experiment [5] and in experiment [7]. In addition, the compound was called inactive in experiment [8], in experiment [9], in [10] and in experiment [15].

For the compound `C/C=C/c1ccc(OC)cc1`, the compound was classed as inactive in experiment [1], in experiment [2], in [3], in experiment [4], in [5] and in experiment [7]. The compound was called inactive in [8], in experiment [9] and in experiment [20]. In addition, the AC50 (in general, the concentration giving half of the maximal activity seen) in [19] was 28400 nM (active).

Consider `CC(C)(C)c1ccccc1`, for which the compound was classed as inactive in experiment [1], in experiment [2], in experiment [3], in [4], in experiment [6] and in [7]. Further, the compound was classed as inactive in experiment [8], in experiment [9] and in experiment [10].

Take `NCCOCCOCCN`: the compound was called inactive in experiment [1], in [2], in [3], in [4], in experiment [6] and in experiment [7]. Moreover, the outcome in experiment [8] and in experiment [15] was inactive.

As for `CC1(C)C(=O)NC(=O)N1CO`, the result in experiment [1], in experiment [2], in experiment [3], in experiment [5], in [6] and in [7] was inactive. The call in experiment [8], in [9], in experiment [19], in experiment [20] and in experiment [10] was inactive.

As for `CCc1cc(C2=C(C(=O)O)N(c3ccccc3C(F)(F)F)S(=O)(=O)c3ccccc32)cc2c1OCO2`, the compound was called inactive in [1], in [3], in [4], in [7], in experiment [8] and in [10]. The call in experiment [15] and in experiment [16] was inactive.

Consider `Nc1nc(=S)c2[nH]cnc2[nH]1`, for which the compound was called inactive in [1], in experiment [3], in experiment [4], in experiment [5], in experiment [7] and in [8]. Moreover, the result in experiment [9] and in [10] was inactive. Besides, the values for the concentration at half-maximal activity (AC50) in experiment [19], in experiment [20] and in experiment [16] were 414 nM (active), 1290 nM (active) and 3060 nM (active), respectively.

(Values after PubChem BioAssay (EPA / NIEHS).)
